Reference: PubChem BioAssay (NCATS)
Several values for one entry are separate records, joined by “and”; a condition that tells them apart may be missing. Equal values may be shown once. Results filed as inconclusive are left out. Activity calls are given as the source filed them. The call rests on the fitted dose curve; in most records, active means well fitted activation curve with a large enough effect; inconclusive means small, poorly fitted or top-dose-only effect; inactive means no such curve, though single readings can be large or run the other way.

Biological target: Cellular tumor antigen p53 (Homo sapiens) (UniProt P04637)
Experiment: Primary qHTS for small molecule compounds that upregulate eGFP-tagged delta133p53alpha (in N-terminal) cells. (AID 2060322); further: nearly all actives have a fitted effect of over 75% in size;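 on activation: cells pre-induced with doxycycline then dosed without doxycycline; series mostly up to about 56 µM; 0% = DMSO vehicle and 100% = reference activator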
Conditions: NCI-H358 eGFP-delta133p53alpha fluorescence, 24 h; activation: stronger effect = higher value
Procedure, shortened: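 NCI-H358 cells pre-induced 24 h with 10 ng/ml doxycycline for eGFP-delta133p53alpha, plated dox-free and exposed 24 h at 37C to titrated compounds. Fixed, Hoechst-stained; gated GFP peak intensity by laser scanning cytometry, normalized to DMSO (0%) and 57.5 uM 5-azacytidine (100%).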
Potency means the concentration at half of the fitted maximal effect.

Cellular tumor antigen p53 (Homo sapiens), sequence (P04637 whole entry, looked up): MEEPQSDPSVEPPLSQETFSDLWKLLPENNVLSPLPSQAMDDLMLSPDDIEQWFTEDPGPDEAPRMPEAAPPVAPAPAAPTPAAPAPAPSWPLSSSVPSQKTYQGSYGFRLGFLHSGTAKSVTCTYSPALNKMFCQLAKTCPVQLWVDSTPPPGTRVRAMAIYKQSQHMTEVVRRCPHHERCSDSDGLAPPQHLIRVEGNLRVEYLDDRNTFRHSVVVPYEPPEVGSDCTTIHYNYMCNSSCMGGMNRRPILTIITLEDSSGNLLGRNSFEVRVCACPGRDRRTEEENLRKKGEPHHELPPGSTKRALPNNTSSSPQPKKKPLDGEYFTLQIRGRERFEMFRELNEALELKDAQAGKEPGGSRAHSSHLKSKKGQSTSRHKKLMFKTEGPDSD

SMILES | Potency | activation
C=C1C(=O)O[C@@H]2/C=C(\CO)CC/C=C(/C=O)C[C@H](O)[C@@H]12 | 26.9 µM (active) | –
CC1CCCC(O)CC(=O)c2c(O)cc(O)cc2CC(=O)O1 (centres undefined) | – | 4.58% (inactive)
O=C(c1ccc(OC(F)F)c(C#Cc2ccccn2)c1)N1Cc2cccnc2C1 | – | 4.77% (inactive)
Cc1ccc(C2(COC(=O)C(C)C)CO2)c(OC(=O)C(C)C)c1 (centres undefined) | – | 3.82% (inactive)
C[C@@H]1C(=O)O[C@H]2[C@H](O)C34[C@H]5C[C@@H](C(C)(C)C)C36[C@@H](OC(=O)[C@@H]6O)O[C@@]4(C(=O)O5)[C@@]12O (some centres undefined) | – | 0.763% (inactive)
NC1CCC(Nc2cc(-c3cccc(NCc4cccc(F)c4)n3)c(Cl)cn2)CC1 (centres undefined) | 1.51 µM (active) | –
COc1cc(C(=O)OC[C@H]2O[C@H](O[C@@]3(CO)O[C@@H](CO)[C@H](O)[C@H]3O)[C@H](O)[C@@H](O)[C@@H]2O)ccc1O | – | -1.53% (inactive)
CC1=CC(=O)[C@H]2C(C)(C)CCC[C@]2(C)[C@@]1(O)CO | – | -29% (inactive)
C=C1C[C@]23C[C@H]1CC[C@H]2[C@]1(C)CCC[C@@](C)(C(=O)O)[C@H]1[C@@H]3C(=O)O | – | -8.04% (inactive)
C[C@@H]1CCC2C(C)(C)[C@H](O)[C@H](O)C[C@]2(C)[C@@]12Cc1c(O)cc3c(c1O2)CN(CCCC(=O)O)C3=O (some centres undefined) | – | -3.05% (inactive)
CC(=O)OC1CC(C(C)(C)O)OC2CCC3(C)OC4=C(C(=O)C=C5C(C)C(OC(C)=O)C6(C)C(C)OC546)C(O)C3C12C (centres undefined) | – | 2.68% (inactive)
CC(=O)OC1CC(O)(C(C)C)C2C(OC(=O)c3ccc(O)cc3)C=C(C)C(=O)CC12C (centres undefined) | – | 29.8% (inactive)
CC(C)C[C@@H]1NC(=O)[C@@H]2C[C@@]34C[C@@H]5[C@@]6(C)CCCC(C)(C)C6CC[C@@]5(C)N(c5ccccc53)[C@H]4N2C1=O (some centres undefined) | – | 3.82% (inactive)
CC1CCC2(C)C(CC(O)C(O)C23CO3)C1(C)CCC1=CC(O)OC1=O (centres undefined) | – | -2.29% (inactive)
Nc1nc2c(s1)CCN(Cc1ccc(Cl)cc1)CC2 | – | 19.1% (inactive)
C#C[C@]1(OC(C)=O)CC[C@H]2[C@@H]3CCC4=C[C@@H](OC(C)=O)CC[C@@H]4[C@H]3CC[C@@]21C | – | 6.33% (inactive)
CO[C@@H]1[C@]2(O)C(=O)N3/C=C\C(C)(C)c4[nH]c5ccccc5c4/C=C\3C(=O)N2[C@]23[C@H](CO)C(C)(C)N2c2ccccc2[C@]13O | – | 8.4% (inactive)
C/C=C/C=C/C(O)=C1\C(O)=C(C)C(=O)[C@@]2(C)OC(=O)[C@@](C)(NC(=O)/C=C/C(=O)O)[C@@H]12 | – | 10.7% (inactive)
C=C[C@H]1[C@H](O[C@@H]2O[C@H](CO)[C@@H](O)[C@H](O)[C@H]2O)OC=C(C(=O)OC)[C@H]1CC=O | – | -32.8% (inactive)
C=C1C(=O)O[C@@H]2CC(C)=C([C@@H](C)CCCOC(C)=O)[C@@H](O)[C@H]12 | – | 28.6% (inactive)
COc1cc2c(cc1OC)N1C(=O)C[C@@]34C=CC[N@+]5([O-])CC[C@H]2[C@H](CC3)[C@@]145 | – | 5.36% (inactive)
Nc1ccc(S(=O)(=O)Nc2nccs2)cc1 | – | 18.4% (inactive) and 0.333% (inactive)
CC(C)/C=C1\NC(=O)C(C(C)C)n2c1nc1c(c2=O)C=CC=CO1 (centres undefined) | – | -7.63% (inactive)
CC1(C)CC[C@]2(C(=O)O)CC[C@]3(C)C(=CCC4[C@@]5(C)CC[C@H](O[C@@H]6O[C@H](C(=O)O)[C@@H](O[C@@H]7OC[C@@H](O)[C@H](O)[C@H]7O)[C@H](O)[C@H]6O)C(C)(C)C5CC[C@]43C)C2C1O (some centres undefined) | – | -1.79% (inactive)
CCCC(CCC)C(=O)NCc1ccc2c(cnn2-c2ccccc2OC)c1 | – | -5.25% (inactive)
CO[C@@]12CC3[C@@H]([C@@H](O)[C@@H](OC(C)=O)C4[C@](C)(COC(C)=O)CCC[C@]34C)[C@@H](C)C1=CC(=O)O2 (some centres undefined) | – | -3.05% (inactive)
C=C(C(=O)O)C1CC2=C(C)C(=O)CC2C(C)CC1O (centres undefined) | 12 µM (active) | –
CC(=O)O[C@H]1[C@H](O[C@H]2[C@@H]3C=CO[C@@H](O[C@@H]4O[C@H](CO)[C@@H](O)[C@H](O)[C@H]4O)[C@@H]3[C@@]3(CO)O[C@@H]23)O[C@@H](C)[C@H](OC(=O)/C=C/c2ccccc2)[C@H]1OC(=O)/C=C/c1ccccc1 | – | -7.63% (inactive)
Cc1cc(O)cc2c1O[C@](C)(CCC[C@H](C)CCC[C@H](C)CCCC(C)C)CC2 | – | -16.4% (inactive)
